High-throughput results as filed in PubChem BioAssay.
FLuc modulator = qHTS profiling assay for firefly luciferase inhibitor/activator using purifed enzyme and Km concentrations of substrates (counterscreen for miR-21 project). purified FLuc, Km substrates, luminescence inhibition. Potency, µM (highest dose often 57.5 µM), without a hit: at the top dose activity change, negative = inhibition, usual class: inhibitors. 360,000 tested, 6.9% active;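 further: plate controls were vehicle for no effect and reference inhibitor for full effect; nearly all actives have a fitted effect of over 55% in size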
Target sequence (P08659 whole entry, looked up): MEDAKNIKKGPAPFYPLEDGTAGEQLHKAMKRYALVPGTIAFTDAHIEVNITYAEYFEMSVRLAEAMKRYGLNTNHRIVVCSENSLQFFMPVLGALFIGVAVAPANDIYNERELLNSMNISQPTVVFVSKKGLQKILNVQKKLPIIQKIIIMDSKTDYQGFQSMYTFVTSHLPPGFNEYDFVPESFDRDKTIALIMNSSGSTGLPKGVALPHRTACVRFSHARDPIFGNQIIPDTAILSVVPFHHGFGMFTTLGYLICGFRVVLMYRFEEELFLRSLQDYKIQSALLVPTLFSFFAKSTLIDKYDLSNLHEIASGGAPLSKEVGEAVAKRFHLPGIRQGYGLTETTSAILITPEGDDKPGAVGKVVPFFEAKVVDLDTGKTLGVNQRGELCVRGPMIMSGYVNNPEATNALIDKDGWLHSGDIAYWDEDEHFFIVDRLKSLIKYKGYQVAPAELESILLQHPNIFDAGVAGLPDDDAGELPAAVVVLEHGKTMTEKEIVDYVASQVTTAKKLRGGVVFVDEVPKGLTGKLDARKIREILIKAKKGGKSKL
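Biochemical qHTS of compounds, final roughly 60 µM downward over six points, against 10 nM purified firefly luciferase using Km concentrations of substrates (10 uM D-luciferin, 10 uM ATP) in Tris acetate pH 7.5 buffer; luminescence output.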
ELG1 genotox = qHTS screen for small molecules that induce genotoxicity in human embryonic kidney (HEK293T) cells expressing luciferase-tagged ELG1; HEK293T ELG1-luciferase reporter, luminescence, 16 h; Potency, µM (top dose mostly 46 µM), inactives show top-dose activity change, positive = activation, usual class: activators; 330,000 tested, 1.3% active; AID 504466, 2011; further: % of control where 0% means no effect; nearly all actives have a fitted effect of over 60% in size
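Genotoxic stress is detected as increased luminescence from luciferase-tagged ELG1 in HEK293T cells, measured with ONE-Glo after a 16 hr treatment at 37 °C.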
Rab9 promoter act = qHTS Assay for Rab9 Promoter Activators; Huh7 Rab9 promoter-luciferase reporter, luminescence, 24 h; 320,000 tested, 2.8% active; Potency, µM (top dose mostly 9.22 µM), for inactives: top-dose activation, negative = inhibition, usual class: activators; further: % of control where 0% means no effect; nearly all actives have a fitted effect of over 60% in size
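Rab9 promoter-driven luciferase in stably transfected Huh7 cells; 1500 cells/well rested 2 h, exposed to compound in DMSO for 24 h at 37 °C, 5% CO2. Luminescence read 10 min after adding luciferase reagent at ambient temperature.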
NPC1 prom act = qHTS Assay for NPC1 Promoter Activators; Huh7 NPC1 promoter luciferase reporter, 24 h; Potency, µM (doses to about 9.22 µM), without a hit: top-dose activation, hits mostly activators; 320,000 tested, 2.4% active; further: % of control where 0% means no effect; nearly all actives have a fitted effect of over 60% in size
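Stable NPC1-promoter luciferase Huh7 line; cpd (DMSO) 24 h, 37 °C, 5% CO2; Amplite luciferase reagent 10 min RT; luminescence readout. qHTS format.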
Luc counter = Counterscreen for Luciferase (Kinase-Glo TM) Inhibition; 200,000 tested, 0.28% active; Potency, µM (titrated, usually from 38.3 µM), without a hit: at the highest dose activity change, negative = inhibition, hits mostly inhibitors; Kinase-Glo luciferase, ATP luminescence, 8 min; further: on the % scale 0 is the no-effect control and ±100 the full control effect; nearly all actives have a fitted effect of over 60% in size
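Compounds were added to a substrate mix at pH 7.2 (50 mM imidazole, 10 uM ATP, within the enzyme's linear range), followed by Kinase-Glo detection reagent; luminescence was measured after 8 minutes at ambient temperature.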
SMN2 splice up = qHTS Assay for Enhancers of SMN2 Splice Variant Expression; HEK293 SMN2-luciferase splicing reporter, luminescence, 30-36 h; 210,000 tested, 2.8% active; Potency, µM (highest dose often 46.1 µM), for inactives: at the top dose activity change, positive = activation, usual class: activators; further: % of control where 0% means no effect; nearly all actives have a fitted effect of over 55% in size
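HEK293 cells carry an SMN2 minigene-luciferase reporter in which exon 7 inclusion puts luciferase in frame. Cells were seeded at 2000 cells/well, attached for 10-12 hours, then exposed to compounds for 30-36 hours at 37C before ONE-Glo luminescence.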
An asterisk follows results filed as active; ? = inconclusive; . = no result given; [ ] = remark or other dose. The list is not random: actives were taken first. Their share in the collection is about 7.5%. The call rests on the fitted dose curve; in most records, active means well fitted curve in the direction sought with a large enough effect; inconclusive means small, poorly fitted or top-dose-only effect, or another doubt; inactive means no such curve, though single readings can be large; an effect the other way counts as inactive or inconclusive. Potency means the concentration at half of the fitted maximal effect.

SMILES	FLuc modulator	ELG1 genotox	Rab9 promoter act	NPC1 prom act	Luc counter	SMN2 splice up
Cc1nc(SCC(=O)NC(C)(C#N)C2CC2)c2c(-c3cccs3)csc2n1 (stereo not drawn)	-9%	-2%	-6%	-2%	0%	-19%
Cc1ccccc1NC(=O)C(=O)NCC1(c2ccccc2)CCCC1	2%	.	.	.	.	-10%
Cc1ccc(/C(N)=N/OC(=O)c2ccco2)cc1	2.4µM*	?	2.5µM*	4µM*	-9%	11µM*
O=C(O)c1ccc(Oc2nc3ccccc3s2)cc1	.	.	.	.	-6%[7.66 µM]	?
COc1ccc(/C=C2\SC(=O)N(CCNC(=O)CN3C(=O)NC4(CCCC4)C3=O)C2=O)cc1	3%	4%	24%	11%	.	.
CCn1c(COc2cccc(C)c2)nc2ccccc21	?	-1%	-3%	0%	-7%	-9%
Cc1cc(C(=O)NCc2ccccc2Cl)n(-c2ccccc2)n1	3%	2%	9%	-3%	.	.
O=C(Nc1cccc(-c2nc3ccccc3s2)c1)c1cc(-n2cnnc2)ccc1Cl	6.7µM*	0%	20%	28%	.	.
Cn1c(-c2ccc3c(c2)OCO3)cnc1NCc1ccccc1Cl	12µM*	10%	?	25%	-1%	?
O=C(CSc1n[nH]c(=O)n1C1CC1)c1ccc2c(c1)OCCO2	13µM*	15%	?	?	.	.
CC1Sc2ccc(C(=O)Nc3ccc(S(=O)(=O)N(C)C)cc3)cc2NC1=O (stereo not drawn)	-7%	-20%	-7%	-1%	.	.
COc1ccc(CCN2CC(C(=O)NCC(=O)Nc3ccc(F)c(F)c3)CC2=O)cc1OC (stereo not drawn)	0%	2%	-4%	4%	.	.
COc1ccc2c(n1)Sc1nc3ccccc3nc1N2	2.1µM*	8.2µM*	2.2µM*	?	.	.
CCOC(=O)c1sc(=NC(=O)c2ccccc2Br)n(C)c1C	2.1µM*	?	?	?	.	.
Oc1cc(Nc2ccc(N3CCCCC3)cc2)cc2cccnc12	?	.	-38%	-35%	.	.
C/C(=N/NC(=O)CNC(=O)COc1ccccc1)c1ccc(Cl)cc1	-2%	2%	-5%	0%	.	.
COc1ccc(CNC(=O)c2sc3nc4n(c(=O)c3c2C)CCCCC4)cc1	19µM*	.	.	.	.	.
Cc1nn(-c2ccccc2)c(C)c1C(=O)OCC(=O)Nc1ccccc1F	4.8µM*	?	2.2µM*	4µM*	.	.
CC(=O)Oc1ccc(C(=O)Nc2cc(C)on2)cc1	15µM*	?	?	?	.	.
CCCCCCCCCCCCC/C=C/[C@@H](O)[C@@H](N)COP(=O)(O)O	.	.	.	.	1%[39.9 µM]	-2%
CC(/C=C1\N=C(SCc2ccccc2)SC1=O)=C\c1ccccc1	-1%	0%	-2%	2%	5%	-8%
CC(=O)c1cccc(NC(=O)c2cc(C(C)C)on2)c1	6.7µM*	9.2µM*	4.5µM*	0.63µM*	-6%	?
CCC(=O)N1CCc2cc(Br)cc(S(=O)(=O)CCC(=O)Nc3cccc(C)c3C)c21	1%	.	.	.	.	8%
O=C1C(c2cc(=O)c3ccccc3[nH]2)=C(O)c2ccccc21	0.76µM*	8.2µM*	2.2µM*	1.6µM*	-19%	1µM*
COc1ccc(NC(=O)c2cc(C)nc3c2c(C)nn3-c2ccc(C)cc2)cc1OC	-1%	.	.	.	.	.
SMILES	FLuc modulator	ELG1 genotox	Rab9 promoter act	NPC1 prom act	Luc counter	SMN2 splice up
O=C(CSc1ncn(-c2ccccc2)n1)Nc1nncs1	-7%	0%	-9%	4%	1%	1%
O=C(CN1C(=O)NC(c2ccc(F)cc2)C1=O)NC1CCCCC1 (stereo not drawn)	.	0%	.	.	.	.
Nc1nc(CN2CCN(c3ccccc3F)CC2)nc(Nc2ccc3c(c2)OCCO3)n1	5%	-12%	-11%	-1%	-6%	-20%
O=C(c1ccccc1)c1cnc(-c2ccccc2)s1	1.2µM*	2.1µM*	0.32µM*	0.5µM*	-25%	13µM*
CCCN1CCc2c(sc(NC(=O)CCS(=O)(=O)c3ccccc3)c2C(=O)OC)C1	4%	-5%	-12%	-2%	.	.
CC(=O)c1sc(NC(=O)c2cccc(C)c2)nc1C	6.7µM*	5.2µM*	2µM*	3.2µM*	-23%	14µM*
Cc1ccccc1-c1nc(C#N)c(N2CCC(C)CC2)o1	24µM*	9%	22%	5%	.	.
O=C(COc1ccccc1-c1ccccc1)NN=C1CCCC1	-9%	-3%	-5%	2%	2%	-6%
C=CCOc1ccccc1CNc1ccc2c(c1)OCCO2	0.85µM*	?	?	?	-15%	-29%
COc1ccc(NC(=O)c2ccc(Cc3ccc(C)cc3)o2)cc1	15µM*	0%	8%	8%	1%	-17%
Cc1ccc(/C(O)=C/c2nc3ccccc3oc2=O)cc1	3µM*	-6%	-1%	-3%	.	.
O=C(c1ccc2c(c1)OCO2)C1CCCN(C(=O)c2cnn(Cc3ccccc3)c2)C1 (stereo not drawn)	?	4%	-4%	6%	0%	.
Cc1cc(NC(=O)c2ccc(N3CCCC3)c([N+](=O)[O-])c2)no1	-8%	7%	12%	7%	3%	10%
CCCOc1cccc(-c2cc(C(=O)NN)c3ccccc3n2)c1	21µM*	-2%	2%	1%	-5%	-83%
COc1ccc(C)cc1NS(=O)(=O)c1ccc2oc(=O)c3ncn(C)c3c2c1	0%	.	.	.	.	.
Nc1nc(SCC(=O)Nc2cccc(C(F)(F)F)c2)n[nH]1	-7%	.	.	.	.	-14%
COc1ccc(C2(C(=O)c3ccccc3)C(=O)c3ccccc3C2=O)cc1	4.8µM*	?	?	2µM*	.	.
O=C(NCc1ccncc1)Nc1ccc2c(c1)OCO2	?	7%	?	-1%	5%	.
O=C1CC(NS(=O)(=O)c2cccnc2)CN1c1cccc(F)c1 (stereo not drawn)	-1%	-8%	2%	0%	.	.
